From PubChem BioAssay AID1159580 (chemical genetic matrix, 2015)
The whole screen tested about 5,500 compounds, of which about 2,000 (36%) were called active. Another 18% or so got no clear call; they are omitted. Cut-off read from the data, not from the text of the source: active = normalized growth mostly below about 0.91 (no sharp cut-off); inconclusive = no clear call, values can overlap the other calls; inactive = mostly above about 0.92. The list shows a part of the results.

Test: chemical genetic growth profiling, strain panel (AID 1159580);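 note: tested at 20 µM; growth read once vehicle control cultures reached saturation at 30 °C; 1 = growth at the plate median or of vehicle wells; lower values mean less growth of the strain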
Conditions: S. cerevisiae deletion strains, growth OD
[1] = locus YAL040C, strain CLN3, hits give low values
[2] = locus YCL061C, strain MRC1 (second series), hits give low values
[3] = locus YER002W, strain NOP16, hits give low values
[4] = locus YMR263W, strain SAP30, hits give low values
[5] = locus YNL153C, strain GIM3, hits give low values
[6] = locus YNL175C, strain NOP13, hits give low values
[7] = locus YNL197C, strain WHI3, hits give low values
[8] = locus YNL224C, strain SQS1, hits give low values
[9] = locus YOR083W, strain WHI5 (second series), hits give low values

Measured: normalized growth

CCCC1O[C@@H]2C[C@H]3[C@@H]4CCC5=CC(=O)C=C[C@]5(C)[C@H]4[C@@H](O)C[C@]3(C)[C@]2(C(=O)CO)O1 (stereo partly drawn)
inactive: [1] 1.06 | [2] 0.998 | [3] 1.01 | locus YGR078C, strain PAC10, hits give low values 1.02 | [4] 1 | [5] 0.982 | [6] 0.994 | [7] 0.974 | [8] 1.01 | [9] 0.992

CN1CCC2(CCN3CCc4c(oc5ccccc45)C3C2)N(C)C1=O (stereo not drawn)
inactive: locus YAL013W, strain DEP1, hits give low values 1.02 | [1] 1 | [2] 1 | locus YDR150W, strain NUM1, hits give low values 0.996 | locus YDR363W, strain ESC2, hits give low values 1.02 | [3] 1.01 | [4] 1 | [5] 1 | [6] 1 | [7] 1.01 | [8] 1.01 | [9] 1.02 | locus YPL055C, strain LGE1, hits give low values 1
